# TDP1 cell noCPT: qHTS for Inhibitors of human tyrosyl-DNA phosphodiesterase 1 (TDP1): qHTS in cells in absence of CPT; DT40 Tdp1-/- hTDP1 cells, no CPT, ATP luminescence, 48 h; Potency, µM (top dose mostly 46.2 µM), actives largely listed as inhibitors; actives 15% (n = 420,000); further: nearly all actives have a fitted effect of over 55% in size
#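 Compound effects on proliferation are scored in DT40 Tdp1-/-;hTDP1 cells in the absence of CPT. ATP levels (CellTiter-Glo luminescence) are recorded after a ≥48 hr, 37 °C incubation.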
# TGFb inhibitor: blocks TGF-b signaling; AID 588855; Potency, µM (doses to about 46.1 µM), usual class: inhibitors; HepG2 CAGA-GFP TGF-b/SMAD3 reporter, GFP fluorescence, 18 h; TGF-beta stimulated, 500 pg/mL final; actives 1.2% (n = 410,000); further: nearly all actives have a fitted effect of over 65% in size
#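 Using HEPG2 CAGA-GFP reporter cells at 1000 cells/well, we pinned test compounds, stimulated with recombinant TGF-beta (500 pg/mL final) and measured total well GFP after 18 h.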
# DT40 TDP1 CPT: DT40-hTDP1 cell growth loss with CPT; chicken DT40 Tdp1-/-;hTDP1 cells + 20 nM CPT, ATP luminescence, 48 h; Potency, µM (series often up to 46.2 µM), hits mostly inhibitors; actives 12% (n = 420,000); further: nearly all actives have a fitted effect of over 55% in size
#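 Cell growth measured by CellTiter-Glo luminescence after a minimum 48 h, 37 C compound exposure with 20 nM CPT in Tdp1-knockout DT40 cells stably expressing hTDP1, seeded 400/well; qHTS titration format.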
# HepG2 viability: kills HepG2 cells in TGF-b inhibitor counter-screen; HepG2 CAGA-GFP viability, ATP luminescence, 18 h; Potency, µM (series often up to 46.1 µM), most hits filed as cytotoxic; actives 0.76% (n = 410,000)
#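 CellTiter-Glo luminescence gave cytotoxicity after 18 hours at 37 degrees C. The cells were HepG2 CAGA-GFP in 1% FBS DMEM, stimulated with 500 pg/mL TGF-beta after compound addition. %Activity was normalised to no-cell wells (complete cell-killing) and DMSO (no toxicity), and curves were fitted and classified.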
# ASM inhibitor: blocks human secretory acid sphingomyelinase; P17405; actives 0.006% (n = 340,000); placental ASM, HMU-PC fluorogenic substrate, 60 min; Potency, µM (doses to about 57.5 µM), actives largely listed as inhibitors
# Target sequence (P17405 47-631 limits assumed): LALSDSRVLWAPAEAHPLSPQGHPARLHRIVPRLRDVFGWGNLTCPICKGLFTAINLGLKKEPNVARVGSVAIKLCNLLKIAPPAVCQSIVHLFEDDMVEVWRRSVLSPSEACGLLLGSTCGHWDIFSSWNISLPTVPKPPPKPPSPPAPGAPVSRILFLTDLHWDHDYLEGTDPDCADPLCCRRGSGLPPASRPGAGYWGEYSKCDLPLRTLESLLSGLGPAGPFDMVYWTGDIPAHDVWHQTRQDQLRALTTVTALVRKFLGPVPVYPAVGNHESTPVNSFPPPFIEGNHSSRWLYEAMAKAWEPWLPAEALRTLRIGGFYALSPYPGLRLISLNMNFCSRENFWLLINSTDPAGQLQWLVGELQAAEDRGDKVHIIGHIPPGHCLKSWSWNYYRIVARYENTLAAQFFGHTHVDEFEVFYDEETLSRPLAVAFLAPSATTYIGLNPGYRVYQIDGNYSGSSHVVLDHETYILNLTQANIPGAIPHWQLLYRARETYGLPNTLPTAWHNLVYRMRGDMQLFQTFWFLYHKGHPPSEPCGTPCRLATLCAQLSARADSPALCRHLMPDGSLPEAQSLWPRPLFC
#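 HMU-PC0 cleavage (9 uM final) by human placental ASM, 60 min at 37 °C following 10 min compound exposure at RT; stopped at pH 10, fluorescence Ex 386/Em 447 nm.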
# IL1B secr inh: inhibitors of inflammasome signaling (IL-1 beta secretion) | AID 743279 | activity change, % at 57.5 µM | THP-1 LPS/ATP IL-1B secretion, AlphaLISA, 16 h; stronger effect = lower value | actives 4.7% (n = 360,000); in the data active means activity change below about -50%; inconclusive means mostly about -30% to -49%
#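 THP-1 cells pretreated 1 hr with compounds (up to 57.5 uM final), then stimulated with LPS (250 ng/mL final) plus ATP (1.25 mM final); secreted IL-1B measured by AlphaLISA after 16 hr, decreased signal indicating inhibition.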
# Numbers stand for hits; i = inactive; ? = inconclusive; nt = not tested or not shown; [ ] = remark or other dose. An excerpt weighted towards active compounds, which were near 19% of everything screened. Unless noted, the call rests on the fitted dose curve; in most records, active means well fitted curve in the direction sought with a large enough effect; inconclusive means small, poorly fitted or top-dose-only effect, or another doubt; inactive means no such curve, though single readings can be large; an effect the other way counts as inactive or inconclusive.
SMILES,TDP1 cell noCPT,TGFb inhibitor,DT40 TDP1 CPT,HepG2 viability,ASM inhibitor,IL1B secr inh
COc1ccc(OC)c(NC(=O)CCCc2nnc3n(C(C)C)c(=O)c4sccc4n23)c1,?,i,i,i,nt,nt
OCCN1CCN(C2Cc3cc(Cl)ccc3Sc3ccc(Cl)cc32)CC1 (stereo not given) (tested in a mixture with another compound),?,?,23µM,10µM,?,-98
CCN1CCCC1CNC(=O)c1cc2c(C)nc3ccccc3c2o1 (stereo not given),i,i,i,i,i,nt
COc1ccc(NC(=O)N(C)C[C@@H]2OCc3ccccc3-c3c(n(C)c4ccccc34)C(=O)N([C@H](C)CO)C[C@H]2C)c(OC)c1,?,i,15µM,i,nt,?
Cc1cccc(C(=O)N[C@H](C(=O)Nc2nc3ccccc3[nH]2)C(C)C)c1,3.7µM,?,3.3µM,i,i,i
Cc1csc(Nc2ccccc2)[n+]1-c1ccccc1,?,i,i,i,i,i
Cc1ccccc1S(=O)(=O)N1C[C@@H]2C(C(=O)C[C@@H]3C(=O)N(C)C(=O)[C@@H]32)[C@@H]1c1ccc(Cl)cc1 (stereo not given in full),i,nt,i,nt,nt,i
CC(C)c1nn2c(=O)cc(COC(=O)COc3ccccc3F)nc2s1,i,?,i,i,nt,nt
CCCCO,i,nt,i,nt,nt,nt
Cc1ccn2c(=O)nc(SCC(=O)NCc3ccccc3Cl)nc2c1,i,i,i,i,nt,i
CCCN1C(=O)c2ccccc2NC1c1ccc(OC)c(COc2cccc(C)c2C)c1 (stereo not given),16µM,i,?,i,nt,nt
Cc1sc2ncn(CC(=O)Nc3c(F)cccc3F)c(=O)c2c1S(=O)(=O)N1CCC(C)CC1,i,i,i,i,i,i
CCOC(=O)c1cc(S(=O)(=O)Nc2ccc(OC)c(Cl)c2)[nH]n1,i,i,?,i,nt,nt
O=C1NC(=S)S/C1=C\c1cc2ccccc2nc1N1CCCCC1,21µM,i,21µM,i,i,i
COc1cc(/C=N/NC2=NC(C)(C)Cc3ccccc32)cc(OC)c1OC,20.6µM,i,?,i,i,i
COc1ccc(OC)c(NC(=O)c2oc(=O)c3ccccc3c2-c2ccccc2)c1,21µM,i,?,i,nt,nt
Cc1nn2c(C(F)(F)F)c3c(nc2c1-c1ccccc1)CCC3,i,i,i,i,i,i
COc1ccc(N2CCN(C(=O)C3CCN(S(=O)(=O)c4cccs4)CC3)CC2)cc1,23µM,?,?,i,i,i
COc1ccc2oc(=O)c(-c3nc4ccc(C)cc4[nH]3)cc2c1,1.5µM,i,1µM,i,nt,nt
CN1CCN(c2nnc(-c3cccs3)c3ccccc23)CC1,i,i,i,i,i,-54.4
Cc1cccc(C(=O)Nc2nsc(N)n2)c1,i,i,i,i,i,i
O=C(CSc1c2c(nc3ccccc13)CCCC2)NCc1ccco1,i,i,i,i,i,i
CCCCOc1ccc(C2(C)NC(=O)NC2=O)cc1 (stereo not given),18µM,i,?,i,i,i
C=CCNc1oc(-c2ccc(OC)cc2)nc1C#N,?,i,16µM,i,i,i
Cc1cc(C)c2c(c1)[C@@H]1C=CC[C@@H]1[C@H](c1ccc(S(=O)(=O)N3CCOCC3)cc1)N2,18.4µM,i,16.4µM,i,i,i
SMILES,TDP1 cell noCPT,TGFb inhibitor,DT40 TDP1 CPT,HepG2 viability,ASM inhibitor,IL1B secr inh
COc1cc(NS(=O)(=O)c2ccc(-c3ccc(=O)[nH]n3)o2)cc(OC)c1OC,i,i,i,i,i,i
CCOCCCNC(=O)/C(C#N)=C/c1cc(Br)c(O)c(Br)c1,1.6µM,?,4.1µM,i,i,?
O=C(NCC(=O)N(c1ccc2c(c1)OCO2)C(C(=O)NC1CCCC1)c1ccncc1)c1ccco1 (stereo not given),23µM,i,23µM,i,i,i
O=C(COc1cccc2c1CCN(Cc1ccc(Br)cc1)C2=O)NCc1ccco1,23.1µM,?,18.4µM,i,i,i
CCC(=O)Nc1nc2ccc3sc(C)nc3c2s1,23µM,i,18µM,i,i,i
CC(C)CC(=O)NC(=S)NNC(=O)c1ccc([N+](=O)[O-])cc1,15µM,i,18µM,i,i,i
CCCNC(=S)N1CCN(c2nc(C)nc3sc4c(c23)CCCC4)CC1,?,i,?,i,i,-74
Cc1cc(C)n2nc(CC(=O)NNC(=O)c3ccccc3Cl)nc2n1,i,i,i,i,i,i
CCCCn1c(=O)[nH]c(=O)c2c1nc(-c1ccc(C)c([N+](=O)[O-])c1)n2CC,21µM,i,?,i,i,i
CC(C)n1c(SCc2ccccc2F)nc2c1c(=O)n(C)c(=O)n2C,26µM,i,21µM,i,i,i
C=CCc1cccc(/C=N/NC(=O)c2ccccc2OC)c1O,?,i,?,i,i,i
O=C(NCc1cccs1)C1CCN(C(=O)N2CCOc3ccc(Cl)cc32)CC1,?,?,?,i,nt,nt
c1csc(-c2ccc(N3CCOCC3)nn2)c1,8.2µM,i,?,i,i,i
CC(=O)N(C)C1=C(N2CCOCC2)C(=O)c2ccccc2C1=O,0.16µM,1.6µM,0.18µM,0.56µM,i,-94
CCN(Cc1ccccc1)C(=O)Cn1c(=O)n(-c2ccc(Cl)cc2)c(=O)c2c(C)c(C)sc21,18µM,i,3.7µM,i,nt,nt
Cc1ccc(CNC(=O)CCCn2c(=O)c3ccccc3n(CC(=O)C(C)(C)C)c2=O)cc1,?,i,?,i,nt,nt
O=C(Cc1cccs1)NC1CCCC1,i,i,i,i,i,i
CNC(=O)Nc1ccc2nc(C)sc2c1,i,i,i,i,i,i
O=C1C=CC(=O)N1Cc1ccccn1,i,i,i,i,i,i
O=C(COC(=O)c1ccc(Br)o1)NCc1ccc(Cl)cc1,i,i,i,i,i,i
COc1ccc(N(CC(=O)NCCc2cccc(C)c2)S(=O)(=O)c2c(C)nn(C)c2C)cc1,?,i,?,i,nt,nt
